Screening results as filed in PubChem BioAssay.
NS1 inh: qHTS Assay for Inhibitors of Influenza NS1 Protein Function | Potency, µM (top dose mostly 46.1 µM), without a hit: at the highest dose activity, positive = more growth | actives 0.4% (n = 270,000); calls by dose curve; further: potency means the concentration at half of the fitted maximal effect; actives are rising curves; nearly all actives have a fitted effect of over 50% in size
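In this qHTS, NS1 from influenza A is expressed in budding yeast, where it slows growth. Cells are switched from glucose to 2% galactose medium (pH 6.0, -URA), treated with compound, and growth recovery is read at OD600.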
Giardia FBPA inh: qHTS Assay for Inhibitors of Fructose-1,6-bisphosphate Aldolase from Giardia Lamblia. A8B2U2. purified Giardia FBPA. Potency, µM (titrated, usually from 59.6 µM), for inactives: at the top dose activity, negative = inhibition, actives largely listed as inhibitors. actives 0.71% (n = 290,000). AID 2451, 2010; further: potency means the concentration at half of the fitted maximal effect; on the % scale 0 is the no-effect control and ±100 the full control effect; nearly all actives have a fitted effect of over 55% in size
Target sequence (A8B2U2 whole entry, looked up): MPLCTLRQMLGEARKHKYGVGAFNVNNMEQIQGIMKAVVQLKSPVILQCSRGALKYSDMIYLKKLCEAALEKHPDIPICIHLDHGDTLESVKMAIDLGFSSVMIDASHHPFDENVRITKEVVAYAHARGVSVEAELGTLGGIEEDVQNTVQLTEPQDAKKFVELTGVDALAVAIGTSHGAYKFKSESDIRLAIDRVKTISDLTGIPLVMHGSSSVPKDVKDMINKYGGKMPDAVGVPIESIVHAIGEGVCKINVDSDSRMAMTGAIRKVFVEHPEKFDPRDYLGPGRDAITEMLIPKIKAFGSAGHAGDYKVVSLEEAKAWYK
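Giardia FBPA (40 nM reagent) was preincubated 10 min at RT with compound (up to 57.5 uM final), then substrate plus GAPDH/TPI/NAD/arsenate coupling system with diaphorase/resazurin was added; resorufin fluorescence (525/598 nm) was read after 20 min.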
Shiga inhibitor: A qHTS for Small Molecule Inhibitors of Shiga Toxin; inhibition, % at 38.7 µM; Vero cells, Shiga toxin protein synthesis inhibition reporter; actives 9.2% (n = 290,000); in the data active means inhibition mostly above about 28%, no sharp cut-off; inactive means mostly below about 43%; further: 0% is about no effect
CHX counter: Cycloheximide Counterscreen for Small Molecule Inhibitors of Shiga Toxin. actives 12% (n = 300,000). cell reporter, cycloheximide protein synthesis inhibition counterscreen. max response, %. AID 2314, 2010; in the data active means max response mostly above about 13%, no sharp cut-off; inactive means mostly below about 14%; further: read at 38.3 µM for the half of the compounds with a filed dose; 0% is about no effect
LmPK inhibitor: qHTS Assay for Inhibitors of Leishmania Mexicana Pyruvate Kinase (LmPK); purified LmPK, Kinase-Glo ATP luminescence, 1 h; actives 0.37% (n = 290,000); Potency, µM (series often up to 57.5 µM), inactives show at the top dose activity change, negative = inhibition, hits mostly inhibitors; further: potency means the concentration at half of the fitted maximal effect; on the % scale 0 is the no-effect control and ±100 the full control effect
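In 50 mM imidazole pH 7.2 with 7 mM MgCl2, LmPK (0.1 nM) turned over PEP (0.5 mM) and ADP (0.1 mM) for 1 h at room temperature. Luciferase read-out of ATP.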
An asterisk follows results filed as active; ? = inconclusive; nt = no result shown; [ ] = remark or other dose. Most compounds without a hit are left out; they make up all but 14% or so of the library. Unless noted, the call rests on the fitted dose curve; in most records, active means well fitted curve in the direction sought with a large enough effect; inconclusive means small, poorly fitted or top-dose-only effect, or another doubt; inactive means no such curve, though single readings can be large; an effect the other way counts as inactive or inconclusive.

SMILES	NS1 inh	Giardia FBPA inh	Shiga inhibitor	CHX counter	LmPK inhibitor
COc1cc(CCC(=O)OCC(=O)Nc2ccc(F)c(F)c2F)cc(OC)c1OC	-3%	9%	-6	1	2%
O=C(O)c1ccc(C(=O)O)c(C(=O)O)c1.[NH-][C@@H]1CCCC[C@@H]1[NH-].[Pt]	-16%	nt	nt	nt	nt
CCN(CC)c1ccc(NC(=S)Nc2ccc(F)cc2)cc1	nt	?	48*	27*	-9%
Cc1ccc(S(=O)(=O)NCC(=O)OCc2nnc(-c3ccccc3)o2)cc1C	-84%	-3%	13	20*	3%
Clc1ccc(N2N=C(c3cccs3)CC2c2ccco2)cc1 (centres undefined)	2%	-6%	7	37*	0%
N#Cc1nc(-c2cccs2)oc1NCc1ccccc1Cl	18%	16%	86*	18*	7%
C/C(=N/NC(=O)c1cc(-c2ccc(Cl)s2)[nH]n1)c1ccco1	2%	-2%	20	18	1%
Cc1cccc(/C(N)=N/OC(=O)CCc2ccccc2)c1	-11%	2%	52*	32*	-29%
Cc1ccc2nc(SC(C)C(=O)N3CCCC3)[nH]c2c1 (centres undefined)	1%	-16%	57*	25*	1%
CC(=O)n1cc(N(C(=O)CCl)c2ccc(Cl)cc2)c2ccccc21	-78%	-9%	61*	27*	-2%
O=S(=O)(c1cccc(Cl)c1)N1CN(CC2CCCO2)c2nc3ccccc3nc21 (centres undefined)	6%	nt	-6	9	11%
N/C(=N\OC(=O)c1cccc(Br)c1)c1ccccc1	-4%	0%	59*	27*	-18%
COCCOc1cc(NC(=O)c2cccc(OC)c2)c(Cl)cc1Cl	nt	-2%	33	6	8%
Nc1nc2ccc(S(=O)(=O)c3ccc4nc(N)sc4c3)cc2s1	0%	27%	-5	-3	5%
Cc1ccc(/C=N/NC(=O)c2cccc(S(=O)(=O)Nc3ccccc3Cl)c2)s1	?	?	5	5	-3%
CCc1ccc(C(=O)Nc2ccc(C)c(NS(C)(=O)=O)c2)cc1	-11%	-4%	39	7.6*	3%
CN1CCN(c2nc(-c3cccs3)cs2)CC1	nt	-19%	61	27*	0%
CCOC(=O)CCN(SN(C)C(=O)Oc1cccc2c1OC(C)(C)C2)C(C)C	nt	-5%	16	-2	nt
Oc1ccc(Br)cc1C1Nc2ccccc2S1 (centres undefined)	-3%	1%	30	17	-1%
Cc1ccc(N2C(=O)NC(=O)/C(=C/c3cnc(-c4ccccc4)nc3)C2=O)cc1C	5%	1%	15	-3	4%
CC1(C(=O)N2CCN(Cc3ccccc3Cl)CC2)CC1(Cl)Cl (centres undefined)	-11%	20%	120*	20*	-6%
O=C(NC(=S)Nc1ccc(S(=O)(=O)N2CCCCCC2)cc1)c1cccs1	-3%	-11%	-8	17	-1%
C(CCc1nnc2c(n1)CCCC2)Cc1nnc2c(n1)CCCC2	2%	nt	nt	nt	nt
CCc1nnc(NC(=O)CCC(=O)N2CCN(Cc3ccc(OC)c(F)c3)CC2)s1	4%	15%	-5	6	1%
CNc1sc(C(=O)c2ccc(F)cc2)c(N)c1-c1nc2ccccc2s1	-46%	-5%	38	29*	3%
SMILES	NS1 inh	Giardia FBPA inh	Shiga inhibitor	CHX counter	LmPK inhibitor
CCOC(=O)c1ccc(NC(=O)N2CCN(C(=O)C3CCCO3)CC2)cc1 (centres undefined)	4%	3%	-15	1	-7%
O=C(COC(=O)CSc1ccc([N+](=O)[O-])cc1)NCCCc1ccccc1	-27%	nt	16	-3	3%
COc1ccc(/C=C(\C#N)c2nc3ccccc3[nH]2)cc1O	-3%	-13%	29*	19*	1%
COc1ccc(C(=O)Nc2ccccc2C(N)=O)cc1	-50%	-7%	94*	27*	-25%
O=C1/C(=C/c2ccc(O)cc2)SC(=S)N1CC1CCCO1 (centres undefined)	-4%	3%	40*	36*	0%
CSc1nsc(SC)c1C(=O)NC(=O)Nc1cccnc1	-5%	-3%	-2	1	2%
Cc1cccc(OCCNc2ccc(C(F)(F)F)cc2[N+](=O)[O-])c1	3%	1%	-5	9.3*	1%
CCN1CCC(=NNC(=O)c2ccco2)CC1	3%	-17%	53*	56*	7%
CC1(C)NC(=O)N(CCCCOc2ccc3c(c2)CCC3)C1=O	-25%	0%	16	11	-4%
O=C1c2cccc(OCC(=O)N3CCCc4ccccc43)c2CCN1Cc1ccccc1	-4%	-5%	20	14*	1%
Cc1ccc(OCc2csc(N)n2)cc1	nt	-2%	83*	35*	-3%
COc1ccc(C(=O)Nn2c(SCC(=O)NCc3ccccc3)nc3ccccc3c2=O)cc1	-7%	13%	44	51*	5%
O=C(CNC(=O)N1CC(=O)Nc2ccccc21)NCc1ccccc1	-1%	nt	-13	-3	-12%
O=C(NCC(=O)N(c1cccnc1)C(C(=O)NC1CCCCC1)c1ccccc1F)c1ccco1 (centres undefined)	10%	-4%	35	21	-6%
O=C(Nc1ccc(CN2CCCCC2)cc1)c1c(F)c(F)c(F)c(F)c1F	6%	3%	-4	0	2%
CCS(=O)(=O)Nc1ccc(C2=NN(C(=S)Nc3ccccc3)C(c3ccco3)C2)cc1 (centres undefined)	-3%	-15%	18	18*	-2%
N/C(=N\OC(=O)c1ccc(Cl)c([N+](=O)[O-])c1)c1ccccc1	2%	9%	-2	0	-3%
Oc1ccc(Br)cc1-c1cc(-c2ccc(Cl)cc2)n[nH]1	3%	8%	93*	22*	6%
Cc1ccc(NC(=O)Nc2cnccn2)c(C)c1	1%	20%	5	7	2%
CC(=O)Nc1ccc2nc3ccccc3nc2c1	-58%	?	91*	52*	-13%
NC(Cc1ccccc1)c1nc2ccccc2[nH]1 (centres undefined)	9%	10%	48*	18*	0%
O=C(NCc1nc2ccccc2[nH]1)c1ccccc1F	2%	-2%	72*	33*	-1%
O=C(NN=C1CCCCCC1)c1ccc2c(c1)OCO2	-1%	-4%	38	38*	-2%
O=C(Nc1cccc(Cl)c1)C1C2C=CC3(O2)C1C(=O)N(CCCN1CCCCC1)C3C(=O)NC1CCCCC1 (centres undefined)	-7%	9%	-6	-7	3%
COc1ccc(/C=N/N=C2/SCC(=O)N2Cc2ccccc2)cc1	2%	0%	86*	47*	4%
COc1cccc(OCc2cc(C(=O)N3CCN(c4ccccc4OC)CC3)no2)c1	-9%	-6%	70*	29*	2%
O=C1C(Cl)=C(N2CCCCC2)C(=O)C(Cl)=C1c1cnc(N2CCCCC2)s1	0%	7.1µM*	13	-3	20µM*
Cc1ccccc1-c1cn(-c2ccccc2)c(=S)[nH]1	-2%	?	6	-4	-8%
CC1CN(C(=O)Cn2c(=O)oc3ccccc32)CC(C)O1 (centres undefined)	-2%	0%	-10	-3	3%
CCOC(=O)[C@]1(C(NC(=O)OC)c2ccco2)CCCC1=O (some centres undefined)	nt	0%[12.9 µM]	nt	nt	nt
